MITF inh = blocks human microphthalmia-associated transcription factor; O75030; AlphaScreen MITF homodimerization, bead proximity signal; inhibition, % at 2.6 µM; 650,000 tested, 0.91% active; AID 1259374; in the data active = inhibition above about 50%;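 note: 0% = vehicle wells with protein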
TEAD-YAP inh = TEAD-YAP interaction inhibition; inhibition, % at 9.12 µM; HEK-TIYL cells, TEAD-Gal4/YAP UAS-luciferase luminescence; 640,000 tested, 1.4% active; in the data active = inhibition above about 32%;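 note: 0% = median of test compound wells and 100% = reference inhibitor wells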
FBW7 act = human FBW7 E3 ligase activation, primary screen | AID 1259310 | AlphaScreen FBW7–phospho-cyclin E peptide binding, activator screen | 650,000 tested, 0.13% active | normalized activity (activation), % at 26.1 µM; in the data active = normalized activity above about 1.9%;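 note: purified mutant Fbw7 with reduced substrate affinity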
Target sequence (Q969H0 whole entry, looked up): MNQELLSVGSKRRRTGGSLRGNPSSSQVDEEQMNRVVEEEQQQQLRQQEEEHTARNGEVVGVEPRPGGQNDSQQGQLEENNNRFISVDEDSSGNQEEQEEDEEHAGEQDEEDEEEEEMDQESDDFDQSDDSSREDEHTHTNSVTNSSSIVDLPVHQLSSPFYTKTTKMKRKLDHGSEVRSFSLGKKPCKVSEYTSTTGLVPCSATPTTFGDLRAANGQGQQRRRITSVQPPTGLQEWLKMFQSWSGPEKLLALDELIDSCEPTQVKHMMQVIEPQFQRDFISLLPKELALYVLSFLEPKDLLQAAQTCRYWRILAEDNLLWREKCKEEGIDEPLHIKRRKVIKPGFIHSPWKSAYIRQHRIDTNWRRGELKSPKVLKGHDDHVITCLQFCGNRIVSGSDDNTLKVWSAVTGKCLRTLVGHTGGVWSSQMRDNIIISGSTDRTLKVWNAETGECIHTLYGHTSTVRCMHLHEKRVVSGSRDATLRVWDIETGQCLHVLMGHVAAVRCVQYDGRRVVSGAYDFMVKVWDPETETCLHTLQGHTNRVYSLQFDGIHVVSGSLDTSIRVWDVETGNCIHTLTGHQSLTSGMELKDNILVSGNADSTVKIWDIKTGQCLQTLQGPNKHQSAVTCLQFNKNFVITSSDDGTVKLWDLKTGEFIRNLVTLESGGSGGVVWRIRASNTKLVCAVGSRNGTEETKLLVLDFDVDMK
GPR151 ag = human GPR151 activation; PathHunter beta-arrestin GPR151 cells, luminescence; activation, % at 11.2 µM; AID 1508602; 650,000 tested, 1% active; in the data active = activation above about 4.9%;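 note: 0% = median of compound wells and 100% = cells with positive control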
An asterisk follows results filed as active. An excerpt weighted towards active compounds, which were near 3.5% of everything screened.

SMILES | MITF inh | TEAD-YAP inh | FBW7 act | GPR151 ag
O=[N+]([O-])c1c(N2CCCCC2)ncnc1N1CCCCC1 | 4.8 | -3.6 | -0.1 | 4.7
Cc1cc(C(=O)Nc2ccc(Cl)cc2C(F)(F)F)no1 | 7.4 | -2.2 | 0.2 | 1.0
CN(C1CCCCC1)S(=O)(=O)c1ccc(NC(=O)c2ccc(F)cc2)cc1 | 8.3 | 3.8 | 0.0 | 4.8
Cc1ccc2nc(=S)nc(-c3ccccc3)n2c1 | -5.7 | 69.6* | -0.1 | 0.7
C=CCn1c(Cl)c(C=O)s/c1=N\S(=O)(=O)c1cccs1 | 6.1 | 59.6* | 0.1 | -1.9
O=C(CSc1nnc2ccc(-c3ccc(F)cc3)nn12)NCc1ccccc1 | 9.4 | 40.6* | 0.0 | -0.8
Cc1cc(OC(=O)c2ccc([N+](=O)[O-])cc2)c([N+](=O)[O-])c(=O)[nH]1 | -0.9 | -2.8 | 0.1 | -1.7
Cc1ncn(-c2ccc(Nc3ncc4cccc(-n5ccnc5)c4n3)cc2)n1 | 5.2 | 37.6* | 5.7* | 0.1
COc1ccccc1-c1cnc2ccc(NCc3cc(OC)c(OC)c(OC)c3)nn12 | 12.3 | 58.8* | 0.0 | -0.7
COc1ccc(-c2nc3ccccc3c(=O)n2NCc2ccc(F)cc2)cc1 | -6.3 | 0.0 | -0.1 | 0.8
CCC(C)NC(=O)c1c(C)nc2ccccn12 (configuration not stated) | 15.4 | 10.9 | 2.1* | -0.5
Fc1cc(-c2cn[nH]c2)cc(-c2ccnc(Nc3ccc(-n4cnc(C(F)(F)F)n4)cc3)n2)c1 | 17.7 | -5.3 | -0.1 | -0.1
COc1ccccc1-n1cnc(N)c1C(=O)c1ccccc1 | -2.4 | 53.3* | 0.5 | 1.4
Oc1cccc(-c2cnc3c(Nc4ccccc4)nccn23)c1 | -11.8 | 3.2 | -0.1 | -3.2
O=[N+]([O-])c1ccc(Cc2nnc(-c3ccccc3Br)o2)cc1 | 1.3 | 32.2* | -0.4 | -1.7
COC(=O)c1ccccc1NS(=O)(=O)c1ccc2c(c1)OCCCO2 | -10.5 | -4.5 | 0.0 | -1.6
NC(=O)c1cccc2c1NC(C(=O)O)C1CC=CC21 (configuration not stated) | 57.0* | 0.1 | -2.1 | 0.0
COc1ccc(Cl)c2sc(NC(=O)c3ccco3)nc12 | 0.2 | 4.5 | 2.1* | 2.6
COc1ccc(OC)c(Nc2cc(C)nc3nc(C)nn23)c1 | 1.6 | 34.5* | 0.2 | 0.0
COc1ccc(O)c(C2NC(=O)NC(C)=C2C(=O)OC(C)C)c1 (configuration not stated) | 3.3 | -14.3 | 0.0 | -0.4
CCc1ccc(C2=CC(c3ccc(OC)c(OC)c3OC)n3ncnc3N2)cc1 (configuration not stated) | 5.0 | 47.2* | -0.1 | -0.1
CCOc1ccc2c(c1)C(C)=CC(C)(C)N2S(=O)(=O)c1ccc(Cl)cc1 | 5.2 | 60.3* | -0.1 | -0.1
CCN1CCCC1CNCc1c(C(=O)O)n(Cc2ccc(F)cc2Cl)c2ccccc12 (configuration not stated) | -2.3 | -6.1 | 0.1 | 0.7
C[C@@H](Nc1nc(-c2cccc3cccnc23)cnc1N)c1ccccc1 | 5.7 | 16.0 | 0.1 | -0.5
O=C(Nc1ccc(F)c(F)c1)c1ccc(N2CC3CC(C2)c2cccc(=O)n2C3)c(NC(=O)c2ccccc2Br)c1 (configuration not stated) | -7.5 | -2.6 | 0.1 | -1.2
SMILES | MITF inh | TEAD-YAP inh | FBW7 act | GPR151 ag
Cc1cc([N+](=O)[O-])c(C)c2c1NS(=O)(=O)c1ccccc1-2 | -0.3 | 10.5 | 0.1 | 0.2
Cc1cnc(Nc2cnccn2)nc1NCCc1ccc(O)cc1 | 14.7 | 35.7* | 0.2 | -1.4
COc1cc(CNc2ccc3ncc(-c4cccc(N(C)C)c4)n3n2)cc(OC)c1OC | 18.9 | 49.9* | -0.5 | 0.2
CCOC(=O)c1c(-c2ccccc2)csc1NC(=O)COc1ccccc1C | -10.6 | -2.5 | -0.2 | 3.1
COc1ccc(OC)c(-n2c(C)cc(/C=C3/C(=N)N4OC(C)=CC4=NC3=O)c2C)c1 | 12.6 | 48.4* | 0.1 | -0.5
COc1ccc(C(CC(=O)O)NC(=O)OC(C)(C)C)cc1 (configuration not stated) | -10.6 | 7.8 | -0.1 | -0.8
Cc1cnc(Nc2ccncn2)nc1NCCc1ccc(O)cc1 | 19.9 | 5.1 | 0.0 | 0.5
Cc1nnc(SCC(=O)c2cc(C)n(CC3CCCO3)c2C)s1 (configuration not stated) | 4.7 | 41.5* | -0.1 | 0.0
Cc1ccc(N2CC(C(=O)Nc3nccs3)CC2=O)cc1Cl (configuration not stated) | 5.2 | 61.2* | 0.4 | 2.3
COc1cccc(C(=O)N(CC(=O)Nc2sc(C)c(C)c2C(N)=O)C2CCCC2)c1 | -0.6 | 40.6* | 0.2 | -0.1
COc1ccc(-c2coc3cc(O)ccc3c2=O)c(O)c1O | 80.3* | -7.8 | 0.3 | -1.4
CCC(CO)Nc1nccnc1-c1cccc(C(F)(F)F)c1 (configuration not stated) | 13.5 | -1.8 | 0.3 | 0.3
c1ccc(Cc2nc3ccc(Nc4nccc(-c5cncc(N6CCOCC6)c5)n4)cc3o2)cc1 | -7.1 | 28.8 | -0.1 | -0.4
CCOC(=O)c1ccc(NC(=O)c2cccc(Oc3ccccc3)c2)cc1 | -6.6 | 47.9* | 0.1 | 1.4
C=CCc1ccc(O)c(-c2cc(CC=C)ccc2O)c1 | 13.8 | 0.1 | 0.5 | 0.4
COc1cc(C(=O)COC(=O)c2ccc(Cl)cc2N)cc(OC)c1OC | 1.3 | 52.9* | 0.4 | 0.0
COc1ccc(-n2ncc3c(Nc4cc(C)ccc4C)ncnc32)cc1 | -1.2 | 40.0* | 0.0 | -1.9
CC(C)(C)c1ccc(NS(=O)(=O)c2cccs2)cc1 | -3.9 | -20.0 | -0.1 | 0.3
Cc1ccoc1C(=O)NCC1Cc2cc(-c3ccc(S(C)(=O)=O)cc3)ccc2O1 (configuration not stated) | 15.3 | 38.8* | 0.6 | 0.8
Cc1cc(NCCO)n2c(nc3ccccc32)c1C#N | -6.1 | -4.2 | -0.1 | 0.5
Cc1ccc(-c2nc3ccccc3s2)cc1NC(=O)c1cccnc1 | -9.7 | -64.4 | 0.0 | 1.0
Cc1cc(/C=C2\SC(=Nc3ccccc3)NC2=O)c(C)n1-c1ccccc1 | -1.3 | 53.2* | -0.1 | -0.3
Cc1cc(NC(=O)CSc2nnc(NC(=O)C3CCC3)s2)no1 | 0.3 | -11.6 | -0.2 | -2.4
C1=C(c2ccccc2)Nc2ccccc2SC1c1ccc2c(c1)OCO2 (configuration not stated) | 15.3 | -35.6 | -0.1 | -0.7
Cc1cccc(N=c2oc3ccccc3cc2-c2nc3ccccc3[nH]2)c1 | -8.2 | 46.5* | -0.1 | -10.7
SMILES | MITF inh | TEAD-YAP inh | FBW7 act | GPR151 ag
O=C(CSc1nnc(-c2ccco2)n1-c1ccccc1)Nc1nccs1 | -20.4 | 1.4 | 0.1 | -1.0
Cc1cccc(Oc2nc3c(C)cccn3c(=O)c2/C=C(\C#N)C(=O)N2CCCCC2)c1 | 20.9 | 17.0 | -0.1 | 2.9
COc1ccc(N2C(=O)c3ccccc3NC2c2ccc(-c3ccc([N+](=O)[O-])cc3)o2)cc1 (configuration not stated) | -3.7 | 41.4* | 0.0 | -0.4
COCc1c(C#N)c(Cl)nc(C)c1[N+](=O)[O-] | -5.5 | 3.6 | -0.4 | -1.8
COc1ccc(NC(=O)CSc2nc3ccccc3o2)cc1 | -2.6 | -54.8 | 0.6 | 2.6
O=C(N/N=C/c1ccc(O)cc1O)C(=O)N/N=C/c1ccc(O)cc1O | 99.4* | 4.6 | -1.3 | -2.0
O=c1c(-c2ccc(O)cc2)coc2cc(OC3OC(CO)C(O)C(O)C3O)ccc12 (configuration not stated) | -1.6 | 53.9* | 0.1 | -2.9
C=CCNC(=S)NNc1nc(N2CCCC2)nc(N2CCCC2)n1 | 2.6 | 7.4 | 0.2 | -0.4

Compound activity (PubChem)
